Screens deposited in PubChem by several laboratories.
Shown are actives, neighbours in structure and some others; about 6.6% of the full set was active somewhere.
NR3A LBD binder: modulators (binders) of human NR3A ligand-binding domain; NR3A LBD differential scanning fluorimetry, Tm shift; 0% = protein alone, 100% = glycine-bound protein; Tm shift relative to glycine control, % at 25 µM; 2.5% of 340,000 active; AID 1259313;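 active means melting temperature shift of at least 10% of the positive control shift, at one fixed dose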
MPTP inh: inhibitors of mitochondrial permeability transition pore; isolated mouse mitochondria, Ca2+ swelling absorbance, 30 min; inhibition, % at 10 µM; 1.4% of 360,000 active;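 active means inhibition of 50% or more, scaled per plate between neutral and stimulator controls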
Mdm2-MdmX inh: human Mdm2/MdmX binding inhibition; AID 485346; SaOS-2 split-luciferase Mdm2/MdmX complementation, luminescence; 3% of 330,000 active; inhibition, % at 8 µM;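 active means inhibition of at least 50% at 8 µM in the primary screen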
Target sequence (O15151 whole entry, looked up): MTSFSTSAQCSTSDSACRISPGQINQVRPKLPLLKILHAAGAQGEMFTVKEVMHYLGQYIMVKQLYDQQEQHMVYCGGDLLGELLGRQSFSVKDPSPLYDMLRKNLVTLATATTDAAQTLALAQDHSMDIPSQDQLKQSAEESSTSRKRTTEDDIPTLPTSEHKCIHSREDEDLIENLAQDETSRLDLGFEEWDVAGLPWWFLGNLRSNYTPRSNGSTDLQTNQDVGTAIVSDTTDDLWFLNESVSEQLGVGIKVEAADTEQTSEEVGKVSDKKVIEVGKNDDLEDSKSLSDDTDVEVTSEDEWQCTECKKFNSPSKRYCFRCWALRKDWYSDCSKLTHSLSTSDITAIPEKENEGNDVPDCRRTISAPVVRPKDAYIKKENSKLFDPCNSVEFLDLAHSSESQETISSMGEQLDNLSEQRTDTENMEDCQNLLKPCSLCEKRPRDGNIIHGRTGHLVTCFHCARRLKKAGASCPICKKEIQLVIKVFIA
Target sequence (Q00987 whole entry, looked up): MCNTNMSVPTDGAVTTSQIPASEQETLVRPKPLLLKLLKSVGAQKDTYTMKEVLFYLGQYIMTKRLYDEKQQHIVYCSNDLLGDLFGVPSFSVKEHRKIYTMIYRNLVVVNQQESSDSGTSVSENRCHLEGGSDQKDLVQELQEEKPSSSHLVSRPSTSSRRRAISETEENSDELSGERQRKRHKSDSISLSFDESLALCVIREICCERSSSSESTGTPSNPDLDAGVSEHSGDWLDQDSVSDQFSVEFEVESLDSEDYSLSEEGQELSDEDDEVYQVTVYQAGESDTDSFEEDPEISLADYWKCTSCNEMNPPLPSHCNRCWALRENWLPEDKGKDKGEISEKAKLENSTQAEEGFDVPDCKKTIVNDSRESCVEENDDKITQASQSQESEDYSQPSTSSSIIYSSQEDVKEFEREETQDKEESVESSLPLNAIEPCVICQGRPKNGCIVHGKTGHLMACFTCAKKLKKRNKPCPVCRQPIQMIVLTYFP
CSC inhib: blocks cancer stem cells; inhibition, % at 7.5 µM; cancer stem cell-like cells viability, luminescence; AID 2717; 1.1% of 300,000 active; in the data active means inhibition above about 75%; inconclusive means no clear call, values can overlap the other calls; tested in HMLE shEcad cells
Beta cell apopt: beta cell apoptosis inhibition; INS-1E cytokine-induced death, ATP luminescence, 48 h; percent of positive-control rescue, neutral wells zero; protection from apoptosis, % (concentration not given with the values); 0.8% of 300,000 active;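 active means Every replicate reaches about 75%, or at least half do and their mean reaches it too, limit read from the data; inconclusive means At least half of replicates reach the limit but their mean does not; inactive means Under half of replicates reach the limit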;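 further: higher means more ATP so stronger rescue from cytokine killing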
Gli-Sufu block: Gli-Sufu pathway antagonism. inhibition, % at 5 µM. AID 588413. Sufu-KO-LIGHT fibroblasts, Gli luciferase reporter luminescence. 0.74% of 340,000 active;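 active means inhibition above about 55%, limit read from the data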
Mdm2-MdmX conf: human Mdm2/MdmX binding inhibition, confirmed | shares compounds with Mdm2-MdmX inh | luminescent assay | inhibition, % at 8 µM | 55% of 10,000 active | AID 489028; in the data active means inhibition above about 40%
Full FLuc ctr: counter-screen for Mdm2/MdmX inhibitors: full-length luciferase | SaOS-2 full-length luciferase counterscreen, luminescence | 77% of 6,200 active | AID 504607 | inhibition, % at 8 µM | shares compounds with Mdm2-MdmX inh;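 active means mean inhibition at 8 µM reaching about 37%, which flags the compound as non-specific, limit read from the data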;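 further: p53-null SaOS-2 cells with luciferase driven by a doxycycline-inducible promoter; compound on cells about two nights before reading with doxycycline added after day one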
A number is an active result; – = inactive; ? = inconclusive; · = no result given.

SMILES	NR3A LBD binder	MPTP inh	Mdm2-MdmX inh	CSC inhib	Beta cell apopt	Gli-Sufu block	Mdm2-MdmX conf	others
CC1=C(C(=O)Nc2cc(C(=O)NCc3ccccc3)ccc2C)SCCO1	·	–	·	·	·	·	·
Cc1ccc(C(=O)OCC(=O)N(C)c2c(N)n(Cc3ccccc3)c(=O)[nH]c2=O)s1	–	–	–	–	–	–	·
Oc1c(CN2CCc3ccccc3C2)cc(Cl)c2cccnc12	–	–	70	84	–	–	80	Full FLuc ctr=46
O=C(Nc1ccncc1)c1cc(-c2ccccn2)nc2ccccc12	–	–	–	–	–	–	·
COC(=O)c1ccccc1CON1C(=O)C(C)(C)N(OCc2ccccc2C(=O)OC)C(=O)C1(C)C	–	–	–	–	–	–	·
Cc1ccccc1N(Cc1cc(=O)[nH]c2ccccc12)C(=O)CCl	·	–	96	–	–	·	73	Full FLuc ctr=58
COC(=O)c1cc(NC(=O)c2cc(-c3ccc(OC)cc3)oc2C(F)(F)F)ccc1N1CCOCC1	–	–	–	–	–	–	·
CCC(=O)c1ccc(O)c(CC=C(C)C)c1	–	–	57	·	–	–	44	Full FLuc ctr=42
CCc1sc(NC(=O)C(C)C)nc1-c1ccccc1	–	–	–	–	–	–	·
Cc1cc(C)nc(Sc2ncnc(N)c2[N+](=O)[O-])n1	–	–	–	–	–	–	·
COc1ccccc1C1c2ccc3ccccc3c2Oc2ncn(CCCO)c(=N)c21 (stereo not given)	–	–	73.9	–	–	–	42.8	Full FLuc ctr=60.8
COC(=O)c1ccc(C(=O)N(Cc2ccccc2)c2ccccc2)cc1	–	–	–	–	–	–	·
N#Cc1cc2cc3c(cc2nc1SCC(=O)N1CCOCC1)OCCO3	–	–	84	·	–	–	88	Full FLuc ctr=81
O=C(C[C@@H]1C/C=C/CC[C@H](Cc2ccc(F)cc2)C(=O)OC[C@@H](Cc2ccccc2)NC1=O)N[C@H](CO)Cc1ccccc1	–	–	96	105	124	–	93	Full FLuc ctr=–
CC(=O)NC(=S)Nc1ccc2oc(=O)ccc2c1	–	–	–	–	–	–	·
O=C(CN1CCN(S(=O)(=O)c2cccs2)CC1)N1CCCCC1	–	–	–	·	·	–	·
Cc1cccn2c(=O)c3cc(C(=O)NCc4ccco4)c(=N)n(CCc4ccccc4)c3nc12	–	–	–	·	·	–	·
O=C(NN=Cc1cccc(O)c1O)c1ccccc1	·	–	·	·	·	·	·
CCC(c1nnnn1-c1ccc2c(c1)OCCO2)N1CCN(c2ccc(C)cc2)CC1 (stereo not given)	·	–	·	·	·	·	·
CC(=O)N1c2ccc(C)cc2C(c2ccccc2)CC1C (stereo not given)	–	–	74	–	–	–	–	Full FLuc ctr=71
COc1ccc(CN2C(=NC(=O)c3ccccc3)SC3CS(=O)(=O)CC32)cc1OC (stereo not given)	–	–	–	–	–	–	·
CCOc1cc(NC(=O)c2ccccc2C)c(OCC)cc1NC(=O)C1=Cc2ccccc2OC1	–	–	62	·	–	–	–
C=CCOc1ccc(C2=NOC(C(=O)Nc3ccc4c(c3)OCCO4)C2)cc1 (stereo not given)	–	–	–	–	–	–	·
COc1ccc(-n2nnnc2SCC(=O)NCCc2ccccc2)cc1OC	–	–	–	–	–	–	·
Cc1ccc(-c2c(C#N)c(N)n3c(nc4ccccc43)c2C#N)cc1	–	–	77.2	–	80.3	–	54.9	Full FLuc ctr=57.7
SMILES	NR3A LBD binder	MPTP inh	Mdm2-MdmX inh	CSC inhib	Beta cell apopt	Gli-Sufu block	Mdm2-MdmX conf	others
COC(=O)c1cc2sccc2n1CC(=O)N1CCCc2ccccc21	–	–	51.9	–	–	–	40.7	Full FLuc ctr=51.5
CCN(c1ccc(C(=O)CSc2nnc(C3CC3)n2C2CC2)cc1)S(C)(=O)=O	–	–	–	·	–	–	·
N/C(=N\OC(=O)N1CCOCC1)c1ccccc1	–	–	64	–	–	–	–
CCCc1cc(=O)oc2cc(C)cc(OCC(=O)Nc3ccc(CN4CCOCC4)cc3)c12	–	–	–	–	–	–	·
S=C(Nc1ccc(Cl)c(Cl)c1)NC1CCN(Cc2ccccc2)CC1	–	–	97	·	–	–	52	Full FLuc ctr=–
CCCS(=O)(=O)N1CCCC(C(=O)Oc2ccc(OC)cc2)C1 (stereo not given)	–	–	–	–	–	–	·
Cc1nn(C)c(C)c1/C=N/N=C1\CCC2C3CCc4cc(O)ccc4C3CCC12C (stereo not given)	–	–	57	–	–	–	–
Cn1nc(C(=O)Nc2cccc(S(=O)(=O)N3CCCCC3)c2)c2ccccc2c1=O	–	–	63.2	·	·	–	53.1	Full FLuc ctr=83.2
Cc1cc(NC(=O)c2ccc3sc([C@@H]4O[C@H](CO)[C@H](O)[C@H](O)[C@H]4O)nc3c2)n(C)n1	·	–	·	·	·	·	·
Cn1nnc2c[n+](CC(=O)c3ccc4ccccc4c3)cc(Br)c21	–	–	65	–	–	–	–	Full FLuc ctr=63
C/C(=N\Nc1ccc(S(N)(=O)=O)cc1[N+](=O)[O-])c1cccnc1	–	–	58.2	–	–	–	–
COc1cc(OC)cc(C(=O)/C=C2\Sc3ccccc3N2C)c1	–	–	–	–	–	–	·
COc1ccc(CN(C)C(=O)c2cc(-c3ccc(OC)c(OC)c3)nc3ccccc23)c(OC)c1	–	–	57	–	–	–	46	Full FLuc ctr=101
CC1=CC(C)(C)N(C(=O)CCl)c2cc(C)ccc21	–	–	–	–	–	–	·
CSc1cccc(NC(=O)C2CC(=O)N(Cc3ccccc3)C2)c1 (stereo not given)	–	–	–	–	–	–	·
Cc1cccc([C@@H]2[C@@H]3C(=O)N(Cc4ccccc4)C(=O)[C@@H]3[C@]3(Cc4ccccc4)C(=O)N(c4ccc(C(F)(F)F)cc4)C(=O)N23)c1	–	–	99	–	–	–	100	Full FLuc ctr=49
Cc1n[nH]c(C)c1N=Nc1cc(Cl)ccc1Cl	–	–	52	–	–	–	–	Full FLuc ctr=39
O=C(Nc1ccc(Cl)cc1)Nc1ccccc1C(=O)O	–	–	–	–	–	–	·
O=C(N/N=C/c1c(F)cccc1Cl)C(=O)N1CCCCCC1	–	–	56.4	–	–	–	–
CCc1ccccc1NC(=O)CN1CCN(C(=O)CNC(=O)c2ccc(-c3ccccc3)cc2)CC1	–	–	50.5	·	–	–	–
CCOC(=O)c1ccc(NC(=S)NCCc2ccccc2)cc1	–	–	–	–	–	–	·
CCSc1ccc(C(=O)NCC(=O)O)cc1	–	–	–	–	–	–	·
O=C1OC(c2ccccc2)(c2ccccc2)c2ccccc21	–	–	·	·	·	–	·
COc1ccc(C(=O)Nc2ccccc2-c2nnn(CC(N)=O)n2)cc1	–	–	·	·	·	–	·
Cc1ccc(NC(=O)COc2ccc(CCO)cc2-n2nc3ccccc3n2)cc1C	–	–	–	–	–	–	·
CCCCN(C)CC(O)Cn1cc(/C=C/C(=O)c2ccc(OCC)cc2)c2ccccc21 (stereo not given)	·	·	69.2	99.2	–	·	–
CCOc1ccc(Nc2oc(-c3cccc(Cl)c3)nc2C#N)cc1	–	–	51	–	–	–	–
COc1ccc(NC(=O)CN(C)C(=O)c2cn(-c3ccccc3)nc2-c2ccc(OC)cc2)cc1	–	–	–	·	–	–	·
Cc1ccc(SC(C)C(=O)N2CCCC2)cc1 (stereo not given)	12	–	–	–	–	–	·
